Assay results taken from PubChem BioAssay (EPA / NIEHS).
Results filed as inconclusive are left out. Calls of active or inactive are those of the source. The calls were made as follows: active = hit-call score of the fitted dose curve at least 0.9, where 1 is the maximum; inconclusive = response in the unintended direction; inactive = score below 0.9.

Molecular target: Cytochrome P450 2C19 (Homo sapiens) (UniProt P33261)
Experiment: NVS_ADME_hCYP2C19: NovaScreen (NVS) CYP450-related Enzyme Activity (ADME) Assay for human CYP2C19 (AID 2283113);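 as to AC50: potency for inhibition seen as loss of fluorescent signal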
Experimental: NVS_ADME_hCYP2C19 is a biochemical, single-readout assay that uses extracted gene-proteins from insect cells in a cell-free assay. Measurements were taken 1 hour after chemical dosing in a 96-well plate.NVS_ADME_hCYP2C19 is one of one assay component(s) measured or calculated from the NVS_ADME_hCYP2C19 assay. It is designed to make measurements of enzyme activity, a form of enzyme reporter, as detected with fluorescence intensity signals by Fluorescence technology.Data from the assay component NVS_ADME_hCYP2C19 was analyzed into 1 assay endpoint. This assay endpoint, NVS_ADME_hCYP2C19, was analyzed in the positive analysis fitting direction relative to Acetonitrile as the negative control and baseline of activity. Using a type of enzyme reporter, loss-of-signal activity can be used to understand changes in the enzymatic activity as they relate to the gene CYP2C19. Furthermore, this assay endpoint can be referred to as a primary readout, because this assay has produced multiple assay endpoints where this one serves a enzymatic activity function. To generalize the intended target to other relatable targets, this assay endpoint is annotated to the cyp intended target family, where the subfamily is xenobiotic metabolism.
Binding assays used specific radioligands (tritiated, iodinated) with non-radioactive competitive displacement ligands in agonist or antagonist protocols (as indicated) and various reference compounds and inhibitors to titrate specific binding to receptors and transporters. Most enzyme assays (CYPs, kinases, phosphatases, proteases, HDACs) used recombinant protein and specific substrates (fluorescence mostly, some colorimetric and radioactive) and inhibitors, followed by a biochemical separation of substrate and product. All assays for the biochemical HTS were initially run in duplicate at a single concentration (10 uM for CYP450 assays and 25 uM for all others). […] Each assay was run with positive and negative controls, and concurrent controls on every plate. The follow-up (secondary) screen tested active chemical-pairs in concentration series, as well as a few additional assays not tested in the primary screen, some selected negative inactives, and several cases re-run in the concentration series for confirmatory purposes.

Row | SMILES | AC50 | outcome
1 | COP(=O)(OC)SCn1c(=O)oc2cc(Cl)cnc21 | 4.57 µM (active) | 
2 | CCCCOC(=O)[C@@H](C)Oc1ccc(Oc2ccc(C#N)cc2F)cc1 | 10 µM (active) | 
3 | CCc1cccc(CC)c1N(COC)C(=O)CCl | 6.1 µM (active) | 
4 | CON=C(C(=O)OC)c1ccccc1CON=C(C)c1cccc(C(F)(F)F)c1 | 2.26 µM (active) | 
5 | CSc1nnc(C(C)(C)C)c(=O)n1N |  | inactive
6 | CCCOCC(=Nc1ccc(Cl)cc1C(F)(F)F)n1ccnc1 | 0.16 µM (active) | 
7 | CCOP(=S)(OCC)Oc1cc(C)nc(C(C)C)n1 | 4.82 µM (active) | 
8 | Cc1cc(C2CC2)nc(Nc2ccccc2)n1 |  | inactive
9 | CC(=NC#N)N(C)Cc1ccc(Cl)nc1 | 10 µM (active) | 
10 | CC(C)[C@H](C(=O)O[C@H](C#N)c1cccc(Oc2ccccc2)c1)c1ccc(Cl)cc1 | 8.22 µM (active) | 
11 | C=C(C)[C@H]1Cc2c(ccc3c2O[C@@H]2COc4cc(OC)c(OC)cc4[C@@H]2C3=O)O1 | 0.434 µM (active) | 
12 | CCCCOC(=O)c1ccccc1C(=O)O |  | inactive
13 | CC(C1CC1)C(O)(Cn1cncn1)c1ccc(Cl)cc1 (stereo not drawn) | 0.111 µM (active) | 
14 | CCc1cccc(C)c1N(C(=O)CCl)C(C)COC (stereo not drawn) | 4.6 µM (active) | 
15 | CCCCSP(=O)(SCCCC)SCCCC |  | inactive
16 | CC1(C(=O)Nc2ccc(O)c(Cl)c2Cl)CCCCC1 | 6.6 µM (active) | 
17 | COc1cccc(C(=O)NN(C(=O)c2cc(C)cc(C)c2)C(C)(C)C)c1C | 2.58 µM (active) | 
18 | COc1ccc(C(=CC(=O)N2CCOCC2)c2ccc(Cl)cc2)cc1OC | 7.59 µM (active) | 
19 | CSC1=N[C@@](C)(c2ccccc2)C(=O)N1Nc1ccccc1 | 0.776 µM (active) | 

Row | SMILES | AC50 | outcome
20 | CCOP(=O)(SC(C)CC)N1CCSC1=O (stereo not drawn) | 6.44 µM (active) | 
21 | CSc1nc(NC(C)C)nc(NC(C)C)n1 | 13.4 µM (active) | 
22 | COP(=O)(OC)OC(Br)C(Cl)(Cl)Br (stereo not drawn) | 7.79 µM (active) | 
23 | S=C1NCCN1 |  | inactive
24 | CCC(CC)Nc1c([N+](=O)[O-])cc(C)c(C)c1[N+](=O)[O-] | 10 µM (active) | 
25 | CCOP(=O)(OCC)Oc1cc(C)nc(C(C)C)n1 | 10 µM (active) | 
26 | CC(C)=CC1C(C(=O)OCN2C(=O)C3=C(CCCC3)C2=O)C1(C)C (stereo not drawn) | 6.88 µM (active) | 
27 | CC[C@H](C)[C@H]1O[C@]2(C=C[C@@H]1C)C[C@@H]1C[C@@H](C/C=C(\C)[C@@H](O[C@H]3C[C@H](OC)[C@@H](O[C@H]4C[C@H](OC)[C@@H](NC)[C@H](C)O4)[C@H](C)O3)[C@@H](C)/C=C/C=C3\CO[C@@H]4[C@H](O)C(C)=C[C@@H](C(=O)O1)[C@]34O)O2 | 10 µM (active) | 
28 | CC(COc1ccc(Oc2ccccc2)cc1)Oc1ccccn1 (stereo not drawn) | 13.7 µM (active) | 
29 | CCOP(=S)(OCC)Oc1ccc2c(C)c(Cl)c(=O)oc2c1 | 0.428 µM (active) | 
30 | CCOC(=O)CC(SP(=O)(OC)OC)C(=O)OCC (stereo not drawn) | 9.39 µM (active) | 
31 | CCCSP(=O)(OCC)Oc1ccc(Br)cc1Cl (stereo not drawn) | 10 µM (active) | 
32 | FC(F)C(F)(F)OCC(Cn1cncn1)c1ccc(Cl)cc1Cl (stereo not drawn) | 0.00646 µM (active) | 
33 | CNc1cnn(-c2cccc(C(F)(F)F)c2)c(=O)c1Cl | 4.35 µM (active) | 
34 | CCOP(=O)(NC(C)C)Oc1ccc(SC)c(C)c1 (stereo not drawn) | 5.92 µM (active) | 
35 | CCOP(=S)(OCC)Oc1ccc([N+](=O)[O-])cc1 | 0.21 µM (active) | 
36 | O=[N+]([O-])c1cc(C(F)(F)F)c(Cl)c([N+](=O)[O-])c1Nc1ncc(C(F)(F)F)cc1Cl | 1.39 µM (active) | 
37 | Nc1c(Cl)cc([N+](=O)[O-])cc1Cl |  | inactive
38 | C[Si](Cn1cncn1)(c1ccc(F)cc1)c1ccc(F)cc1 | 0.0366 µM (active) | 
